The text below walks through data of PubChem BioAssay (NCATS).

Inconclusive results are not listed. A call without a number means that no potency is given here. Values without a mark were called inactive. Activity calls are given as the source filed them. Calls follow the shape of the dose curve; as a rule, active = well fitted cell-killing curve with a large enough effect; inconclusive = small, poorly fitted or top-dose-only effect; inactive = no such curve, though single readings can be large or run the other way.

One assay can be described thus: qHTS of pediatric cancer cell lines to identify multiple opportunities for drug repurposing: Primary screen for SK-N-SH cells (AID 1347098).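 Also: DMSO served as neutral control and bortezomib at 2.3 µM as positive control; nearly all actives have a fitted effect of over 65% in size.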 As to conditions: SK-N-SH viability, CellTiter-Glo luminescence, 48 h; series mostly up to 57 µM. The gist of the method: (§1)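 Cells (500-1,000/well) rested 5 h, then received compounds for 48 h; metabolically active cells were measured by CellTiter-Glo luminescence. Final concentrations spanned up to 46 µM (MIPE, 11-point) or 0.59 nM-46 µM (NPC, 8-point) in primary screens, 11-point in follow-ups.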
For orientation: qHTS replaces the single test concentration by a dilution series.
In the case of `CCCOC(=O)c1ccc(O)cc1`, the Potency result is “inactive”.

As for `O=C(O)Cc1cccc(-c2cc(CCCCCCc3ccc(O[C@H]4O[C@H](CO)[C@@H](O)[C@H](O)[C@@H]4O)c(-c4cccc(CC(=O)O)c4)c3)ccc2O[C@H]2O[C@H](CO)[C@@H](O)[C@H](O)[C@@H]2O)c1`, the activity change, negative = cytotoxic is -3.64% [at 0.741 µM].

`O=C(O)/C=C\C(=O)O`: the Potency entry is “inactive”.

Turning to `COc1ccc(-c2cc(=S)ss2)cc1`, the Potency result was “inactive”.

Turning to `O=C(CCN1CCN(CCO)CC1)N1c2ccccc2Sc2ccc(C(F)(F)F)cc21`, the Potency result is “inactive”.

Turning to `c1ccc2sc(SN3CCOCC3)nc2c1`, the Potency entry was “inactive”.

Take `O=C(OCc1ccccc1)c1ccccc1`: the Potency result was “inactive”.

Regarding `Nc1c(CC(=O)O)cccc1C(=O)c1ccc(Br)cc1`, the Potency result is “inactive”.

With `CC(=O)c1ccc(OCC(=O)N2CCCCC2)cc1`, the Potency result is “inactive”.

Turning to `CNC(=O)c1c(I)c(NC(=O)CCCCC(=O)Nc2c(I)c(C(=O)O)c(I)c(C(=O)NC)c2I)c(I)c(C(=O)O)c1I`, the Potency entry is “inactive”.

Take `O=C(O)c1cc(O)c(O)c(O)c1`: the Potency result was “inactive”.

On to `C=CCCCCCCCCC(=O)O`, for which the Potency result was “inactive”.

As to `Cc1ccc(C(=O)c2ccc(CC(=O)O)n2C)cc1`, the Potency result was “inactive”.

On to `Nc1cc(-c2ccncc2)c[nH]c1=O`, for which the Potency result was “inactive”.

Regarding `COc1ccnc2c1CCCCC2S(=O)c1nc2ccccc2[nH]1` (configuration not stated), the Potency result is “inactive”.

`N=C(N)N`: the Potency result was “inactive”.

Take `Nc1ccc(C(=O)O)c(O)c1`: the Potency result was “inactive”.

Regarding `CC1(C)S[C@@H]2[C@H](NC(=O)[C@H](N)c3ccccc3)C(=O)N2[C@H]1C(=O)O`, the Potency result was “inactive”.

As for `CN(C)[C@@H]1C(=O)C(C(=O)NCN2CCCC2)=C(O)[C@@]2(O)C(=O)C3=C(O)c4c(O)cccc4[C@@](C)(O)C3C[C@@H]12` (some centres not stated), the Potency result was “inactive”.

As to `CCCCCCCCCCCCOCCO`, the Potency entry is “inactive”.

As for `CC(=O)SCC(CC(=O)c1ccc(C)cc1)C(=O)O` (configuration not stated), the Potency result was “inactive”.

Take `O=C(O)c1ccccc1Nc1cccc(C(F)(F)F)c1`: the Potency result is “inactive”.

In the case of `CCOc1ccc2nc(S(N)(=O)=O)sc2c1`, the Potency result is “inactive”.

Consider `Cc1c(Nc2ncccc2C(=O)O)cccc1C(F)(F)F`, for which the Potency result was “inactive”.

Consider `O=C(/C=C/c1ccccc1)NCCO`, for which the Potency result is “inactive”.

On to `CCCCCCOc1ccccc1C(N)=O`, for which the Potency result was “inactive”.

For `CCOC(=O)c1ccccc1O`, the Potency entry is “inactive”.

Turning to `COc1cc2c3cc1Oc1cc(ccc1O)C[C@@H]1c4c(cc(OC)c(O)c4Oc4ccc(cc4)C[C@@H]3N(C)CC2)CC[N+]1(C)C`, the Potency result was “inactive”.

Regarding `O=C(O)Cc1ccc2c(c1)C(=O)c1ccccc1CO2`, the Potency result was “inactive”.

As to `Cc1c(N)c(=O)n(-c2ccccc2)n1C`, the Potency result is “inactive”.

Turning to `CC(C)(C)c1nnc(NS(=O)(=O)c2ccc(N)cc2)s1`, the Potency entry was “inactive”.

For the molecule `CN1CCN(c2cc3c(nn2)Oc2ccccc2N3C)CC1`, the Potency entry was “inactive”.

In the case of `CC(C)OC(=O)c1cc(C(=O)OC(C)C)cc([N+](=O)[O-])c1`, the Potency entry was “inactive”.

A short description of another assay: qHTS of pediatric cancer cell lines to identify multiple opportunities for drug repurposing: Primary screen for NB1643 cells (AID 1347099). Also: nearly all actives have a fitted effect of over 50% in size. The settings on record: NB1643 neuroblastoma viability, CellTiter-Glo luminescence, 48 h; series mostly up to 46 µM. In short, it runs like this:
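Cells seeded at 500-1,000 cells/well in growth media, rested 5 hours at 37 degrees C, 5% CO2, then dosed; MIPE compounds at 11-point (from 0.78 nM) and NPC at 8-point (from 0.59 nM) final concentrations. Viability by CellTiter-Glo luminescence after 48 hours.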
On to `CCCOC(=O)c1ccc(O)cc1`, for which the Potency result is “inactive”.

Consider `CC(C(=O)O)c1ccc2c(c1)[nH]c1ccc(Cl)cc12` (configuration not stated), for which the Potency entry is “inactive”.

Take `COc1ccc(-c2cc(=S)ss2)cc1`: the Potency result is “inactive”.

Regarding `Nc1c(CC(=O)O)cccc1C(=O)c1ccc(Br)cc1`, the Potency result was “inactive”.

For the molecule `CC(=O)c1ccc(OCC(=O)N2CCCCC2)cc1`, the Potency result was “inactive”.

As to `C=CCCCCCCCCC(=O)O`, the Potency entry was “inactive”.

Take `CN(C)[C@@H]1C(=O)C(C(=O)NCN2CCCC2)=C(O)[C@@]2(O)C(=O)C3=C(O)c4c(O)cccc4[C@@](C)(O)C3C[C@@H]12` (some centres not stated): the Potency entry is “inactive”.

Take `O=C(O)c1ccccc1Nc1cccc(C(F)(F)F)c1`: the Potency entry is “inactive”.

In the case of `CCOc1ccc2nc(S(N)(=O)=O)sc2c1`, the Potency result was “inactive”.

In the case of `Cc1c(Nc2ncccc2C(=O)O)cccc1C(F)(F)F`, the Potency entry was “inactive”.

Consider `O=C(/C=C/c1ccccc1)NCCO`, for which the Potency entry is “inactive”.

Take `Clc1ccccc1-c1nc(-c2ccncc2)no1`: the Potency result was “inactive”.

A short description of another assay: qHTS of pediatric cancer cell lines to identify multiple opportunities for drug repurposing: Primary screen for LAN-5 cells (AID 1347100). Also: potency is read from the fitted curve at half-maximal effect. The settings on record: LAN-5 neuroblastoma viability, CellTiter-Glo luminescence, 48 h; series mostly up to 46 µM. In short, it runs like this:
as §1
Regarding `CCCOC(=O)c1ccc(O)cc1`, the Potency result was “inactive”.

In the case of `O=C(O)Cc1cccc(-c2cc(CCCCCCc3ccc(O[C@H]4O[C@H](CO)[C@@H](O)[C@H](O)[C@@H]4O)c(-c4cccc(CC(=O)O)c4)c3)ccc2O[C@H]2O[C@H](CO)[C@@H](O)[C@H](O)[C@@H]2O)c1`, the activity change, negative = cytotoxic was 9.16% [at 0.597 µM].

Consider `O=C(O)/C=C\C(=O)O`, for which the Potency result is “inactive”.

Regarding `CC(C(=O)O)c1ccc2c(c1)[nH]c1ccc(Cl)cc12` (configuration not stated), the Potency result was “inactive”.

Regarding `COc1ccc(-c2cc(=S)ss2)cc1`, the Potency entry was “inactive”.

Regarding `O=C(CCN1CCN(CCO)CC1)N1c2ccccc2Sc2ccc(C(F)(F)F)cc21`, the Potency result was “inactive”.

Take `c1ccc2sc(SN3CCOCC3)nc2c1`: the Potency entry was “inactive”.

As for `O=C(OCc1ccccc1)c1ccccc1`, the Potency entry is “inactive”.

As to `Nc1c(CC(=O)O)cccc1C(=O)c1ccc(Br)cc1`, the Potency entry is “inactive”.

For the molecule `CC(=O)c1ccc(OCC(=O)N2CCCCC2)cc1`, the Potency entry was “inactive”.

Consider `CNC(=O)c1c(I)c(NC(=O)CCCCC(=O)Nc2c(I)c(C(=O)O)c(I)c(C(=O)NC)c2I)c(I)c(C(=O)O)c1I`, for which the Potency result is “inactive”.

As to `O=C(O)c1cc(O)c(O)c(O)c1`, the Potency entry was “inactive”.

`C=CCCCCCCCCC(=O)O`: the Potency entry was “inactive”.

`Cc1ccc(C(=O)c2ccc(CC(=O)O)n2C)cc1`: the Potency entry is “inactive”.

Consider `Nc1nc2ccc([N+](=O)[O-])cc2s1`, for which the Potency entry was “inactive”.

Regarding `COc1ccnc2c1CCCCC2S(=O)c1nc2ccccc2[nH]1` (configuration not stated), the Potency entry is “inactive”.

Take `N=C(N)N`: the Potency entry is “inactive”.

Consider `CCCCCCCC/C=C/C(=O)O`, for which the Potency entry is “inactive”.

For `Nc1ccc(C(=O)O)c(O)c1`, the Potency result was “inactive”.

Regarding `CC1(C)S[C@@H]2[C@H](NC(=O)[C@H](N)c3ccccc3)C(=O)N2[C@H]1C(=O)O`, the Potency result is “inactive”.

Turning to `CN(C)[C@@H]1C(=O)C(C(=O)NCN2CCCC2)=C(O)[C@@]2(O)C(=O)C3=C(O)c4c(O)cccc4[C@@](C)(O)C3C[C@@H]12` (some centres not stated), the Potency entry is “inactive”.

Turning to `CCCCCCCCCCCCOCCO`, the Potency result is “inactive”.

For the molecule `CC(=O)SCC(CC(=O)c1ccc(C)cc1)C(=O)O` (configuration not stated), the Potency entry is “inactive”.

Consider `O=C(O)c1ccccc1Nc1cccc(C(F)(F)F)c1`, for which the Potency result was “inactive”.

With `CCOc1ccc2nc(S(N)(=O)=O)sc2c1`, the Potency result was “inactive”.

On to `CCCSc1ccc2nc(NC(=O)OC)[nH]c2c1`, for which the Potency was 1190 nM (active).

In the case of `Cc1c(Nc2ncccc2C(=O)O)cccc1C(F)(F)F`, the Potency entry is “inactive”.

Turning to `O=C(/C=C/c1ccccc1)NCCO`, the Potency entry was “inactive”.

Turning to `CCCCCCOc1ccccc1C(N)=O`, the Potency result is “inactive”.

`CCOC(=O)c1ccccc1O`: the Potency entry is “inactive”.

Regarding `COc1cc2c3cc1Oc1cc(ccc1O)C[C@@H]1c4c(cc(OC)c(O)c4Oc4ccc(cc4)C[C@@H]3N(C)CC2)CC[N+]1(C)C`, the Potency entry is “inactive”.

In the case of `O=C(O)Cc1ccc2c(c1)C(=O)c1ccccc1CO2`, the Potency result was “inactive”.

Turning to `Cc1c(N)c(=O)n(-c2ccccc2)n1C`, the Potency entry is “inactive”.

For `Clc1ccccc1-c1nc(-c2ccncc2)no1`, the Potency result was “inactive”.

Turning to `CC(C)(C)c1nnc(NS(=O)(=O)c2ccc(N)cc2)s1`, the Potency entry was “inactive”.

As for `CN1CCN(c2cc3c(nn2)Oc2ccccc2N3C)CC1`, the Potency entry was “inactive”.

Turning to `CC(C)OC(=O)c1cc(C(=O)OC(C)C)cc([N+](=O)[O-])c1`, the Potency entry is “inactive”.
